Reference: PubChem BioAssay AID1159580 (chemical genetic matrix, 2015)
“And” between values parts separate entries of the source, which are not always exact repeats. Equal values may be shown once. Out of some 5,500 compounds screened, about 2,000 (36%) were called active. About 18% were inconclusive and are not listed. No stated cut-off is given here; in the data, active means normalized growth mostly below about 0.91 (no sharp cut-off); inconclusive means no clear call, values can overlap the other calls; inactive means mostly above about 0.92. This is one part of the list.

Assay: chemical genetic growth profiling, strain panel (AID 1159580);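 further: tested at 20 µM; growth read once vehicle control cultures reached saturation at 30 °C; 1 = growth at the plate median or of vehicle wells; lower values mean less growth of the strain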
Details: S. cerevisiae deletion strains, growth OD

Measured: normalized growth

O=C1C=C2C(=CCOC2O)O1 (stereo unspecified)
inactive: locus YAL013W, strain DEP1, hits give low values 0.922 | locus YBR229C, strain ROT2, hits give low values 0.991 | locus YCL029C, strain bik1, hits give low values 0.913 | locus YDL134C, strain PPH21, hits give low values 0.9 | locus YDR195W, strain ref2 0.927 | locus YER111C, strain swi4, hits give low values 0.938 | locus YER155C, strain BEM2, hits give low values 0.962 | locus YHR094C, strain hxt1, hits give low values 0.948 | locus YJL115W, strain asf1, hits give low values 0.961 | locus YJL134W, strain LCB3, hits give low values 0.961 | locus YJL168C, strain set2, hits give low values 0.939 | locus YJR043C, strain POL32, hits give low values 0.882 | locus YJR066W, strain TOR1, hits give low values 0.831
active: locus YAL021C, strain ccr4, hits give low values 0.679 | locus YAL026C, strain drs2, hits give low values 0.644 | locus YAL030W, strain snc1, hits give low values 0.781 | locus YBL061C, strain skt5, hits give low values 0.796 | locus YBR009C, strain hhf1, hits give low values 0.71 | locus YBR021W, strain FUR4, hits give low values 0.762 | locus YBR023C, strain chs3, hits give low values 0.784 | locus YBR171W, strain sec66, hits give low values 0.672 | locus YBR231C, strain swc5, hits give low values 0.73 | locus YBR279W, strain paf1, hits give low values 0.78 | locus YCL011C, strain gbp2, hits give low values 0.759 | locus YCL016C, strain dcc1, hits give low values 0.73 | locus YCL069W, strain vba3, hits give low values 0.752 | locus YCR088W, strain abp1, hits give low values 0.792 | locus YDL005C, strain med2, hits give low values 0.881 | locus YDL035C, strain GPR1, hits give low values 0.776 | locus YDL040C, strain nat1, hits give low values 0.887 | locus YDL074C, strain BRE1, hits give low values 0.678 | locus YDL101C, strain DUN1, hits give low values 0.851 | locus YDL185W, strain tfp1, hits give low values 0.789 | locus YDL192W, strain arf1, hits give low values 0.789 | locus YDR001C, strain nth1, hits give low values 0.846 | locus YDR069C, strain doa4, hits give low values 0.652 | locus YDR101C, strain arx1, hits give low values 0.8 | locus YDR137W, strain rgp1, hits give low values 0.335 | locus YDR150W, strain NUM1, hits give low values 0.831 | locus YDR159W, strain sac3, hits give low values 0.847 | locus YDR162C, strain NBP2, hits give low values 0.258 | locus YDR297W, strain sur2, hits give low values 0.797 | locus YDR318W, strain mcm21, hits give low values 0.793 | locus YDR334W, strain swr1, hits give low values 0.845 | locus YDR335W, strain msn5, hits give low values 0.698 | locus YDR388W, hits give low values 0.864 | locus YDR392W, strain spt3, hits give low values 0.555 | locus YDR502C, strain sam2, hits give low values 0.763 | locus YEL003W, strain gim4, hits give low values 0.659 | locus YEL037C, strain rad23, hits give low values 0.82 | locus YEL061C, strain CIN8 (second series), hits give low values 0.759 | locus YEL061C, strain CIN8, hits give low values 0.848 | locus YER015W, strain faa2, hits give low values 0.635 | locus YER016W, strain bim1, hits give low values 0.833 | locus YER110C, hits give low values 0.597 | locus YER155C, strain BEM2 (second series), hits give low values 0.303 | locus YER167W, strain BCK2, hits give low values 0.795 | locus YFR010W, strain ubp6, hits give low values 0.613 | locus YGL078C, strain dbp3, hits give low values 0.869 | locus YGL086W, strain mad1, hits give low values 0.806 | locus YGL167C, strain pmr1, hits give low values 0.846 | locus YGL173C, strain kem1, hits give low values 0.707 | locus YGL227W, strain vid30, hits give low values 0.843 | locus YGL240W, strain doc1, hits give low values 0.487 | locus YGL248W, strain PDE1, hits give low values 0.883 | locus YGL253W, strain hxk2, hits give low values 0.657 | locus YGR078C, strain PAC10, hits give low values 0.702 | locus YGR135W, strain pre9, hits give low values 0.784 | locus YGR229C, strain SMI1, hits give low values 0.366 | locus YGR252W, strain gcn5, hits give low values 0.462 | locus YHR013C, strain ard1, hits give low values 0.589 | locus YHR027C, strain rpn1, hits give low values 0.71 | locus YHR030C, strain SLT2, hits give low values 0.9 and 0.845 | locus YHR079C, strain IRE1 (second series), hits give low values 0.858 | locus YHR079C, strain IRE1, hits give low values 0.84 | locus YHR129C, strain ARP1, hits give low values 0.855 | locus YHR142W, strain chs7, hits give low values 0.684 | locus YHR200W, strain rpn10, hits give low values 0.91 | locus YIL066C, strain RNR3, hits give low values 0.776 | locus YIL073C, strain SPO22, hits give low values 0.5 | locus YIL125W, strain kgd1, hits give low values 0.886 | locus YIR030C, strain dcg1, hits give low values 0.911 | locus YJL092W, strain hpr5, hits give low values 0.744 | locus YJL095W, strain BCK1 (second series), hits give low values 0.833 | locus YJL095W, strain BCK1, hits give low values 0.795 and 0.859 | locus YJL129C, strain trk1, hits give low values 0.769 | locus YJL154C, strain vps35, hits give low values 0.859 | locus YJL164C, strain tpk1, hits give low values 0.757 | locus YJL166W, strain qcr8, hits give low values 0.667 | locus YJL187C, strain SWE1 (second series), hits give low values 0.829 | locus YJR075W, strain HOC1, hits give low values 0.805
